Parameters in all cases: scale not given: direction of the effect not stated beside the values
Assay [1] has as its target Protein translocase subunit SecA (Escherichia coli (strain K12)) (UniProt P10408). Briefly: Assay to Identify E. coli SecA ATPase Inhibitors. It counts as functional. Particulars: 30 µM.
Assay [2] addresses T1, Ubiquitin-activating enzyme e1, putative (Leishmania donovani (strain BPK282A1)) (UniProt E9BSI1).
T1 sequence (whole entry): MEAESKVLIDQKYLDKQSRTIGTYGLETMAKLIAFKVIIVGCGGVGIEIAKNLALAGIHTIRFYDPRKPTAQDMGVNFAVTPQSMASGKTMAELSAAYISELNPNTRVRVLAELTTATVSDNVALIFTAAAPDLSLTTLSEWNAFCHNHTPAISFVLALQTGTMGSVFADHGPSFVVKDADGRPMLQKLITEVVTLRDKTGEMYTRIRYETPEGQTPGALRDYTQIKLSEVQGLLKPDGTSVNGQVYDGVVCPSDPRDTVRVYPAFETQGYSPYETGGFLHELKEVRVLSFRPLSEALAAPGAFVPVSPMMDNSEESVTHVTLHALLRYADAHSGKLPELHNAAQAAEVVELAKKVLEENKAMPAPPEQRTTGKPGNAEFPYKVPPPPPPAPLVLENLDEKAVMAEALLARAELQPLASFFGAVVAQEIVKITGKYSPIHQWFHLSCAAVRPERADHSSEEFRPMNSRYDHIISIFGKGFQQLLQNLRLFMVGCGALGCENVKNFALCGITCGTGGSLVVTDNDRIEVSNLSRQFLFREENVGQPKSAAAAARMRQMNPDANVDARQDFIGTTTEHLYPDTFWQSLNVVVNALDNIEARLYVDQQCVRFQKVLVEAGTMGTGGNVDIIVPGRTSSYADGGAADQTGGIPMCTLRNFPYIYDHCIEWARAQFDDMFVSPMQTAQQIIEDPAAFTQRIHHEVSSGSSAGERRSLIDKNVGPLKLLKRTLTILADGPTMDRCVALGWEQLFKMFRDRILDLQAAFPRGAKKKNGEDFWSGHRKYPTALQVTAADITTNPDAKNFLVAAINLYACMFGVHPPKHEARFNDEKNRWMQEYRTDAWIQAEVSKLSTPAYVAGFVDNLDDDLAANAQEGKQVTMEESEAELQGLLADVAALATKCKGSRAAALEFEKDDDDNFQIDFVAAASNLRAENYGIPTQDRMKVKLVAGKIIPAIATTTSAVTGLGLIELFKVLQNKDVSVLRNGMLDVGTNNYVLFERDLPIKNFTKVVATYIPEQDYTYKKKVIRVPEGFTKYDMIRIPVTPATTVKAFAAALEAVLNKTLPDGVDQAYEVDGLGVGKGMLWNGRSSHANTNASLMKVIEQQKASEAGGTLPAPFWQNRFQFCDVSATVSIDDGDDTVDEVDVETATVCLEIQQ
Briefly: Leishmania donovani Ubiquitin Activating Enzyme (LdE1). It counts as functional. Particulars: 30 µM.

The target of assay [3] is T2, Aspartate--tRNA(Asp/Asn) ligase (Mycobacterium tuberculosis (strain ATCC 25618 / H37Rv)) (UniProt P9WFW3). Further: in the data most compounds retested in dose-response had high values.
T2 sequence (whole entry): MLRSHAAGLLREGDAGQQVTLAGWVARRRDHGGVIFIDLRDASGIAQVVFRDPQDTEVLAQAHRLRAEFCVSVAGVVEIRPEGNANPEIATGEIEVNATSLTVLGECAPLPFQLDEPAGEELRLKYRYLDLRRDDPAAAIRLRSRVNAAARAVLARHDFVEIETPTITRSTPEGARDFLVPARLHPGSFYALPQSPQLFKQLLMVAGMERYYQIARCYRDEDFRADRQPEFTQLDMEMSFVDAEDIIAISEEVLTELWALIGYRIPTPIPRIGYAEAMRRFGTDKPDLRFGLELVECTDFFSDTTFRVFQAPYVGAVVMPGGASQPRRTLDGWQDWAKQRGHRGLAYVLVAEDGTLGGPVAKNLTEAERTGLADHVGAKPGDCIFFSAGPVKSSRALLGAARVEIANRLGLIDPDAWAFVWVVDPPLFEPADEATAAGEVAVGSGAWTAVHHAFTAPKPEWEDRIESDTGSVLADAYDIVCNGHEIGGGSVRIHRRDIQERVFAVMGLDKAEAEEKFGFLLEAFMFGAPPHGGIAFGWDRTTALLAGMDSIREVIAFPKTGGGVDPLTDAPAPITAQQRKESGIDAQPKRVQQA
Kind of assay: Assay for Asp RNA synthetase-1 from Mycobacterium tuberculosis. It counts as functional. Particulars: 30 µM.

Assay [4] has as its target Sialic acid-binding Ig-like lectin 9 (Homo sapiens) (UniProt Q9Y336). Briefly: Hs-Siglec9 ALPHAscreen SOP 20170721. Particulars: 10 µM. (Bead proximity is the source of the signal in Alpha formats.)
The next assay concerns Trypanosoma cruzi. Briefly: Trypanosoma cruzi phosphomannomutase and mannose-1-phosphate guanylyltransferase assay. Particulars: 10 µM. It counts as functional.
Assay [5] has as its target T3, Arginase-2, mitochondrial (Homo sapiens) (UniProt P78540).
T3 sequence (whole entry): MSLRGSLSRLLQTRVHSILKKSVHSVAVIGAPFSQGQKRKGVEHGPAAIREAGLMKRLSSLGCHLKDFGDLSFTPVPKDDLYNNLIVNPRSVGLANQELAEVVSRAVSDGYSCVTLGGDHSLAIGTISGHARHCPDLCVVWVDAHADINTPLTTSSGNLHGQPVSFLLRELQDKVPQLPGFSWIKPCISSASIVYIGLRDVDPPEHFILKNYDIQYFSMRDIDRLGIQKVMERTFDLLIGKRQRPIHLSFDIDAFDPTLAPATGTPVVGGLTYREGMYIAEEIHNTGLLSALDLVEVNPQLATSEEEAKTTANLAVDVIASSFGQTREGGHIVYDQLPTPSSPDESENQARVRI
Briefly: in vitro enzyme assay to detect the production of urea directly proportional to the activity of Arginase II. Further: in the data most compounds retested in dose-response had high values. It counts as functional. Particulars: 33.3 µM.

Assay [6] deals with T4, Proteasome subunit beta (Trypanosoma cruzi) (UniProt O96673).
T4 sequence (whole entry): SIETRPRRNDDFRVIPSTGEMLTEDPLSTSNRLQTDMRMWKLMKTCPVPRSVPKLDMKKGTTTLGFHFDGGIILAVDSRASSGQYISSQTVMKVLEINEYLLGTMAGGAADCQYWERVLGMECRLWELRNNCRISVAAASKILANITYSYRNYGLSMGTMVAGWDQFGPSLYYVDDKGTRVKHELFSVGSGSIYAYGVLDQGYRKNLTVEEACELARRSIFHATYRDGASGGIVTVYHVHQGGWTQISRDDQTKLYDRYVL
Kind of assay: Trypanosoma cruzi proteasome chymotrypsin-like activity (TcProtChymo) assay. Further: in the data most compounds retested in dose-response had high values. Type of assay: functional. Particulars: 9.37 µM.

The species entered for the next assay is Homo sapiens. Briefly: To identify inhibition of the IFN signalling (Jak-Stat) pathway via expression of an eGFP reporter gene under the control of an IFN-stimulated response element (ISRE) containing MxA promoter. It counts as functional. Particulars: 30 µM.
Assay [7] has as its target Shiga toxin 2 (Escherichia coli O157:H7) (UniProt P09385+P09386). Kind of assay: E. coli 0.157:H7 Shiga Toxin SOP - stx2 screening assay. It counts as functional. Particulars: 30 µM.
For assay [8], the target named is T5, Tyrosyl-tRNA synthetase, putative (Trypanosoma cruzi (strain CL Brener)) (UniProt Q4DSP6).
T5 sequence (whole entry): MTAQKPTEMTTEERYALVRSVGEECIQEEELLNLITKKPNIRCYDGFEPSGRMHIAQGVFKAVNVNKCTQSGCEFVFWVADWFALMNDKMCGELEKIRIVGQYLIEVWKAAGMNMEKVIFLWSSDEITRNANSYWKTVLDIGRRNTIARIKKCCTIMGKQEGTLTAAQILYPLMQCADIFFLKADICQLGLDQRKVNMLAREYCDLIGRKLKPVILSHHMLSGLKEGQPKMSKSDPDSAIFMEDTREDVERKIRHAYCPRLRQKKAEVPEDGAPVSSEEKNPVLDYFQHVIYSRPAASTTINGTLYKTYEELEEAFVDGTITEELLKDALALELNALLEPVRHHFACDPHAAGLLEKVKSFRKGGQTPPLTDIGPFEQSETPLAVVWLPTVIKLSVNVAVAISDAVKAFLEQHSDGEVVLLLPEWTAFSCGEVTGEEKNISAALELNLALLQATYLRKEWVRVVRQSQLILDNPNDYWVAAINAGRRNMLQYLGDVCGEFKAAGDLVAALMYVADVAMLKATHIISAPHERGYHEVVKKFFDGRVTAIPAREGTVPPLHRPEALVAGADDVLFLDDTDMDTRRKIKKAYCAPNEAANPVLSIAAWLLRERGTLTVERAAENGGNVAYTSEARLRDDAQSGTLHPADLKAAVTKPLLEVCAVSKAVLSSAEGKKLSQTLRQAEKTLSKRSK
Briefly: Trypanosoma cruzi tyrosyl tRNA synthetase (TcYRS) _High Tyrosine SOP. Further: in the data most compounds retested in dose-response had high values. Type of assay: functional. Particulars: 30 µM.

Assay [9] deals with T5, Tyrosyl-tRNA synthetase, putative (Trypanosoma cruzi (strain CL Brener)). Kind of assay: Trypanosoma cruzi tyrosyl tRNA synthetase (TcYRS) SOP. It counts as functional. Particulars: 30 µM.
The target of assay [10] is Chromo domain-containing protein 1 (Saccharomyces cerevisiae (strain ATCC 204508 / S288c) (Baker's yeast)) (UniProt P32657). Kind of assay: ScCHD-1 Enzyme Inhibition Assay. Further: in the data most compounds retested in dose-response had high values. It counts as functional. Particulars: 30 µM.

For ten compounds, Percent Effect results are on record in ChEMBL document CHEMBL3988442, “University of Dundee, Small-Polar-MMV Screening Library” (2021).

Molecules are shown by their SMILES. For some of these results: Measured potencies and affinities stand elsewhere.

Chain of Protein translocase subunit SecA (Escherichia coli (strain K12)) (P10408 whole entry): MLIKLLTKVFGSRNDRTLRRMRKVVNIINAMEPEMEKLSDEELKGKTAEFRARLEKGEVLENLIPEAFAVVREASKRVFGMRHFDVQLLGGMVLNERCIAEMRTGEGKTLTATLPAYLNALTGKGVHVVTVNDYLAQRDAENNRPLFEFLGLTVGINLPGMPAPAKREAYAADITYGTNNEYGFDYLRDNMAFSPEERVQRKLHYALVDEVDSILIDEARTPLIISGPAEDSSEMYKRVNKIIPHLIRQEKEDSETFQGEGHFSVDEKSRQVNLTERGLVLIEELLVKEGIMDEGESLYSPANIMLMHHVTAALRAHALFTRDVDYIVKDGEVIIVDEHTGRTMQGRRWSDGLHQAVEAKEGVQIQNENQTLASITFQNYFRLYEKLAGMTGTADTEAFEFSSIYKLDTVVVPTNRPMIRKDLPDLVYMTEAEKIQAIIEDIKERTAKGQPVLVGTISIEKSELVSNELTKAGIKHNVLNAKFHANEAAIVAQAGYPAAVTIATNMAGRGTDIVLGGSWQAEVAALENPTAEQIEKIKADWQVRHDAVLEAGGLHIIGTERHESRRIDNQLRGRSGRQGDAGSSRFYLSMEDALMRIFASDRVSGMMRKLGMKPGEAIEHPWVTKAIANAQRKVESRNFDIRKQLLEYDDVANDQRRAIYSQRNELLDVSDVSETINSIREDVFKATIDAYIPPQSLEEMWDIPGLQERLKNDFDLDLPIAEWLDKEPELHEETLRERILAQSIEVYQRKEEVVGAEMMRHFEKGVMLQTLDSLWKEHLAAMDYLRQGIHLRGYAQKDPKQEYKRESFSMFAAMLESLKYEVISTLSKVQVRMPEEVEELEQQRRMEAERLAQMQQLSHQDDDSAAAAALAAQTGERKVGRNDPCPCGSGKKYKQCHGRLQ
Chain of Chromo domain-containing protein 1 (Saccharomyces cerevisiae (strain ATCC 204508 / S288c) (Baker's yeast)) (P32657 whole entry, the tested form may be a part): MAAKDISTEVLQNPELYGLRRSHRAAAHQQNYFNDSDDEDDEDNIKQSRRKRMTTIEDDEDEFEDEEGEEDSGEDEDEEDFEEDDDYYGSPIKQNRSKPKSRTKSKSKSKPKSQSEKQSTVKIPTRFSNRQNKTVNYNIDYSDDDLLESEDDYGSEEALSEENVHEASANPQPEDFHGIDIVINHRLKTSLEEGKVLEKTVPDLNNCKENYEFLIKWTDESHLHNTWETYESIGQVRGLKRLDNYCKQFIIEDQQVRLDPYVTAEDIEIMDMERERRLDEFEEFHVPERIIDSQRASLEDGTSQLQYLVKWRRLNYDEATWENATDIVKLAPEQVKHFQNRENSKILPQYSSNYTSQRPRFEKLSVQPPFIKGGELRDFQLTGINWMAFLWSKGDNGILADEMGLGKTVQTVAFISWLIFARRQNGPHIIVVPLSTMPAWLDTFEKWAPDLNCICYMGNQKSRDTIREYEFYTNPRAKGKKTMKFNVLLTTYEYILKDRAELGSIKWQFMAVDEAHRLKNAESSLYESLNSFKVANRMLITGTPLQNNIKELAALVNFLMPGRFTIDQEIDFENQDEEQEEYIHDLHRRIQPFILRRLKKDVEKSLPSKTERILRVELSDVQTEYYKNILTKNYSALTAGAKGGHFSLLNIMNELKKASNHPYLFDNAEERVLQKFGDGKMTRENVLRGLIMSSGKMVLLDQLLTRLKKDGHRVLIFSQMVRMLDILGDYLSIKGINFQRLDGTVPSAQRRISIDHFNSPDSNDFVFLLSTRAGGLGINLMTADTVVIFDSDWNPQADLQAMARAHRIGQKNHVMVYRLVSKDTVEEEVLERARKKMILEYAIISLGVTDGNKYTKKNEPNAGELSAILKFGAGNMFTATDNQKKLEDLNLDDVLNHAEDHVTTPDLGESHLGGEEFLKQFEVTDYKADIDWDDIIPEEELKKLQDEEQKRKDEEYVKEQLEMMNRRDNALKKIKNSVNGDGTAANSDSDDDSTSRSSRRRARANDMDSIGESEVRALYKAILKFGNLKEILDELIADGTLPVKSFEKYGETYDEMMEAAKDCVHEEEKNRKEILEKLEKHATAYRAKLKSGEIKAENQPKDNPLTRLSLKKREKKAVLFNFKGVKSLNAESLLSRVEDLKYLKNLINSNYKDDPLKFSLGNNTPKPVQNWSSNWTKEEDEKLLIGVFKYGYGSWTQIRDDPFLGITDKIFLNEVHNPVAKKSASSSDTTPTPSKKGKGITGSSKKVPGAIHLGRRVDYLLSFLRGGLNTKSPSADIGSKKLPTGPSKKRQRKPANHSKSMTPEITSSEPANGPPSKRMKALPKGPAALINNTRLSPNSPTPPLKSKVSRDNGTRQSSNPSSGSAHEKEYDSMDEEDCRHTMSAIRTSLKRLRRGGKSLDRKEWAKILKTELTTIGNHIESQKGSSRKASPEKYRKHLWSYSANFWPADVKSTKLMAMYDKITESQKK
Chain of Sialic acid-binding Ig-like lectin 9 (Homo sapiens) (Q9Y336 whole entry): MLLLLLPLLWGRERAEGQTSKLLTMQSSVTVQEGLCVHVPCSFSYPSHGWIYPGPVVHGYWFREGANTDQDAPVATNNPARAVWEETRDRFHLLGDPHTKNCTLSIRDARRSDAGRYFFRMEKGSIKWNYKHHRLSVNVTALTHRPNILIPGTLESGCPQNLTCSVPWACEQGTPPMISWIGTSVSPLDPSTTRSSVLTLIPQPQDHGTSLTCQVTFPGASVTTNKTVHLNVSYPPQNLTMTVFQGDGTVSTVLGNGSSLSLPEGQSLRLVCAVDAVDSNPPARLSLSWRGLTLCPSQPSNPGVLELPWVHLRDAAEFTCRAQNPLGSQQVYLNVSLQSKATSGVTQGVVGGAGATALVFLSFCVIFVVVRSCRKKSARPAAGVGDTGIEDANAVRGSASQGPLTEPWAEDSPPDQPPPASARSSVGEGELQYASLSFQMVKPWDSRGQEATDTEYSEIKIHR

Turning to `COCC(C)NC(=O)c1cn(C(C)(C)C)c2ncccc12` (stereo not given), the Percent Effect in assay [1] was 0.871%; in [2] it was 14.7%; in [3], 4.78%; in assay [4] it was -9.18%; in the assay with Trypanosoma cruzi it was 4.93%; in assay [5] it was 0.443%. The Percent Effect in [6] is 18.2%; in the assay filed under Homo sapiens, 6.95%; in assay [7] it was -13.5%; in assay [8], 0%; in assay [9], 10%; in assay [10], -22.6%.
Turning to `CN1CCN(Cc2ccoc2)Cc2cccnc21`, the Percent Effect in assay [1] is -4.57%; in assay [2], -14.3%; in assay [3], 3.07%; in [4], -3.94%; in the assay with Trypanosoma cruzi, -5.16%; in assay [5] it was 4.45%. Further, the Percent Effect was -0.265% in [6]; 0.714% in the assay listed under Homo sapiens; -8.68% in [7]; 5.79% in assay [8]; -15.4% in [9]; 3.94% in assay [10].
For the compound `c1cnc(N2CCC3(CCN(CC4CCOC4)C3)CC2)nc1` (stereo not given), the Percent Effect was -3.76% in assay [1]; 6.49% in [2]; 8.74% in assay [3]; -2.65% in assay [4]; -2.63% with Trypanosoma cruzi; 0.405% in [5]. Moreover, the Percent Effect is 10.2% in assay [6]; 0.479% in the assay listed under Homo sapiens; -3.12% in [7]; 2.63% in assay [8]; 7.69% in assay [9]; -4.21% in assay [10].
Regarding `c1cnc(N2CCC3(COCCN(CC4CC4)C3)C2)nc1` (stereo not given), the Percent Effect is -1.87% in assay [1]; 3.9% in [2]; 6.45% in assay [3]; -2.75% in assay [4]; -3.21% in the assay with Trypanosoma cruzi; 0% in [5]. The Percent Effect in [6] was 14.2%; in the assay listed under Homo sapiens, -5.95%; in assay [7] it was 3.4%; in assay [8] it was 3.68%; in assay [9], 10.3%; in assay [10], -1.41%.
As to `CC[C@H]1NCCC[C@]12CCC(=O)N2Cc1ccncc1`, the Percent Effect in assay [1] is -3.12%; in [2], 11.7%; in assay [3] it was 0.865%; in assay [4], 1.31%; in the assay with Trypanosoma cruzi it was 0%; in assay [5], 1.37%. Moreover, the Percent Effect was -0.772% in assay [6]; -15% in the assay listed under Homo sapiens; -6.09% in [7]; 5.8% in assay [8]; 15% in assay [9]; -0.792% in assay [10].
For `CC(C)c1cc(NC(=O)CN2CCCC2Cn2cccn2)on1` (stereo not given), the figures for the Percent Effect in assay [3] and in [7] were -1.29% and 29.8%, respectively.
The matching figures for `Cc1cncc(C(=O)N2CCCCC2c2nc(C)cs2)c1` (stereo not given): -9.59% and -42.4%.
The corresponding values for `CC(C)OCCN1CCN(C(=O)c2cccc(CC#N)c2)CC1` are 2.85% and -12.3%.
On to `Cc1ccc2c(n1)N(Cc1cccnc1)CCN(C(=O)C1CCC1)C2`, for which the Percent Effect in [3] was 14.8%; in assay [7], -15.2%.
Take `CCn1cc(CN2C[C@@H]3CCCN3C[C@@H]2CCSC)c(C)n1`: the Percent Effect is -0.662% in assay [3] and 5.06% in assay [7].
